The other results are listed elsewhere or left out. The hit rate among all sequences tested is not known here.
B1: HC736 (peptide)
chain: CASLLSPRPIAGNASASA
B2: HC1635 (peptide)
chain: CAAVRTKLKLAGNASASA
B3: FS-2693 (peptide)
chain: CARKKRIFNLAGNASASA
B4: FS-3158 (peptide)
chain: CARKKRNVNFAGNASASA
B5: FS-1968 (peptide)
chain: CARRKRKNKTAGNASASA
B6: FS-2068 (peptide)
chain: CARRKRNVNTAGNASASA
B7: FS-2450 (peptide)
chain: CARRKKQVGTAGNASASA
B8: HC1749 (peptide)
chain: CAMEECSQYLAGNASASA
B9: HC417 (peptide)
chain: CAPVVVGTTDAGNASASA
B10: HC2210 (peptide)
chain: CAEVVTSVWVAGNASASA
B11: FS-2440 (peptide)
chain: CARPRRDCVAAGNASASA
B12: FS-1762 (peptide)
chain: CARPRRDAEPAGNASASA
B13: FS-2741 (peptide)
chain: CARPRRDAAEAGNASASA
B14: FS-2165 (peptide)
chain: CARPRRLLQAAGNASASA
B15: FS-2500 (peptide)
chain: CARPRRDSAGAGNASASA
B16: HC1854 (peptide)
chain: CATKPCSGSWAGNASASA
B17: HC1970 (peptide)
chain: CAEVTTPCSGAGNASASA
B18: FS-2326 (peptide)
chain: CARARREALRAGNASASA
B19: FS-2082 (peptide)
chain: CARRRRVVPEAGNASASA
B20: FS-2297 (peptide)
chain: CARRRRGAPEAGNASASA
B21: FS-2787 (peptide)
chain: CARRRRGALRAGNASASA
B22: HC2110 (peptide)
chain: CAVDVVCCSMAGNASASA
B23: FS-575 (peptide)
chain: CAWRNRKKKTAGNASASA
B24: TR8 (peptide)
chain: CAGLVPRGSGAGNASASA
B25: HC1727 (peptide)
chain: CAMEECSFHLAGNASASA
B26: HC1372 (peptide)
chain: CASYSWTGALAGNASASA
B27: HC950 (peptide)
chain: CASGENLPYLAGNASASA
B28: HC176 (peptide)
chain: CAVGGVYLLPAGNASASA
B29: FS-2700 (peptide)
chain: CARKRRNLETAGNASASA
B30: FS-2971 (peptide)
chain: CARKRRAVLTAGNASASA
B31: HC1325 (peptide)
chain: CAKKRTVVLTAGNASASA
B32: FS-2401 (peptide)
chain: CARQQRDEETAGNASASA
B33: FS-2322 (peptide)
chain: CASFRRAFLIAGNASASA
B34: FS-3194 (peptide)
chain: CARKRRANSLAGNASASA
B35: HC1243 (peptide)
chain: CAEPDVAVLTAGNASASA
B36: FS-2152 (peptide)
chain: CARKFRSGLIAGNASASA
B37: FS-3258 (peptide)
chain: CARKRRALLIAGNASASA
B38: FS-2441 (peptide)
chain: CARPRRILNTAGNASASA
B39: HC1382 (peptide)
chain: CAINALSNSLAGNASASA
B40: HC1481 (peptide)
chain: CATRCFDSTVAGNASASA
B41: HC611 (peptide)
chain: CAILQASLLKAGNASASA
B42: HC2560 (peptide)
chain: CASTPCSACLAGNASASA
B43: HC2264 (peptide)
chain: CAILEVVTSTAGNASASA
B44: HC1698 (peptide)
chain: CAMTECSQHLAGNASASA

Target: furin, P09958
Sequence (P09958 whole entry): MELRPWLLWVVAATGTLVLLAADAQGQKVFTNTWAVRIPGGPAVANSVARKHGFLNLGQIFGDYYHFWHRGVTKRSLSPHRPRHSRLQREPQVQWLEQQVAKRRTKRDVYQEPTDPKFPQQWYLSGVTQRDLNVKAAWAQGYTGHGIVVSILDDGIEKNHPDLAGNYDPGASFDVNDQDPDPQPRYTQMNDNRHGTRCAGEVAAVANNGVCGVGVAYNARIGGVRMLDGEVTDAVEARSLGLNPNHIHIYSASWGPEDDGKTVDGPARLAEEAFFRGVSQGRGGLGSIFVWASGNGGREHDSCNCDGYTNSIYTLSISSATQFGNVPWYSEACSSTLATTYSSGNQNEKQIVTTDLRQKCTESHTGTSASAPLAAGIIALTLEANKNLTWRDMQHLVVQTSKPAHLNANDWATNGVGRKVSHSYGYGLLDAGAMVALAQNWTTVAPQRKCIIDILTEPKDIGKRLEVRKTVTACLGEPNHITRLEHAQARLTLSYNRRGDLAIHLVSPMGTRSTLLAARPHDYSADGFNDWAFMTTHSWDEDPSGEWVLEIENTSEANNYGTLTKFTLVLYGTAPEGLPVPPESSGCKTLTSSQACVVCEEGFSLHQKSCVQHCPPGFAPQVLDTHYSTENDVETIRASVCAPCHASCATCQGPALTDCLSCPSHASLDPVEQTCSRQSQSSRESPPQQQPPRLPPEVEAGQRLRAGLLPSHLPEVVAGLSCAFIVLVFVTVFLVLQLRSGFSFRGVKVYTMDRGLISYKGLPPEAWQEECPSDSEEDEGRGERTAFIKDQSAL
Assay: furin cleavage Z-score vs untreated control; higher = more cleavage, active = 3.5 or more, inactive = 1 or less, 8 variable residues between constant flanks
Experimental: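 Multiplexed peptide-cDNA fusion cleavage assay. 8-mer variable peptides flanked by constant Cys-Ala (N-term) and Ala-Gly-Asn-Ala-Ser-Ala-Ser-Ala (C-term) and conjugated to a cDNA oligonucleotide were bead-immobilised via the N-terminus. They were treated with purified furin at a 1:10 enzyme:substrate ratio in 50 mM HEPES pH 7.5, 1 mM CaCl2, 100 mM NaCl for 7.5, 15 or 30 min. Released cDNA was counted by next-generation sequencing, and log counts versus no-furin controls were lowess-adjusted and converted to robust Z-scores.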

Row | Sequence | furin cleavage Z-score (7.5 min) | furin cleavage Z-score (15 min) | furin cleavage Z-score (30 min)
1 | B1 | 0.821 (inactive) | -0.642 (inactive) | -0.193 (inactive)
2 | B2 | -0.516 (inactive) | 0.293 (inactive) | 1.05
3 | B3 | 0.592 (inactive) | 0.839 (inactive) | 0.689 (inactive)
4 | B4 | 10.3 (active) | 10.5 (active) | 8.52 (active)
5 | B5 | 0.116 (inactive) | -2.04 (inactive) | -0.0117 (inactive)
6 | B6 | 9.71 (active) | 10.9 (active) | 8.02 (active)
7 | B7 | -0.127 (inactive) | 1.03 | 0.188 (inactive)
8 | B8 | 0.871 (inactive) | 2.54 | 0.195 (inactive)
9 | B9 | -0.513 (inactive) | 0.318 (inactive) | -0.373 (inactive)
10 | B10 | -1.35 (inactive) | -0.635 (inactive) | 0.276 (inactive)
11 | B11 | 5.46 (active) | 5.89 (active) | 6.25 (active)
12 | B12 | 10.8 (active) | 12.9 (active) | 9.93 (active)
13 | B13 | 8.33 (active) | 11 (active) | 8.31 (active)
14 | B14 | -1.03 (inactive) | -0.941 (inactive) | -0.713 (inactive)
15 | B15 | 0.906 (inactive) | -0.366 (inactive) | 0.714 (inactive)
16 | B16 | -0.725 (inactive) | -0.656 (inactive) | -1.12 (inactive)
17 | B17 | 0.193 (inactive) | -0.206 (inactive) | -0.0766 (inactive)
18 | B18 | 7.37 (active) | 9.91 (active) | 7.3 (active)
19 | B19 | 1.92 | 5.11 (active) | 6.08 (active)
20 | B20 | 6.8 (active) | 6.5 (active) | 6.23 (active)
21 | B21 | 3.24 | 5.07 (active) | 6.59 (active)
22 | B22 | -1.67 (inactive) | -0.512 (inactive) | -0.588 (inactive)

Row | Sequence | furin cleavage Z-score (7.5 min) | furin cleavage Z-score (15 min) | furin cleavage Z-score (30 min)
23 | B23 | -0.592 (inactive) | -0.739 (inactive) | -1.25 (inactive)
24 | B24 | -1.24 (inactive) | -1.44 (inactive) | -1.84 (inactive)
25 | B25 | 2.23 | -1.03 (inactive) | 1.18
26 | B26 | -0.915 (inactive) | -0.282 (inactive) | 0.0526 (inactive)
27 | B27 | -0.962 (inactive) | 0.134 (inactive) | -0.522 (inactive)
28 | B28 | 1.19 | 0.0945 (inactive) | 0.538 (inactive)
29 | B29 | 7.71 (active) | 8.41 (active) | 8.69 (active)
30 | B30 | 8.83 (active) | 12.7 (active) | 10.3 (active)
31 | B31 | -0.725 (inactive) | -0.173 (inactive) | 0.000165 (inactive)
32 | B32 | -0.691 (inactive) | -0.187 (inactive) | -3.21 (inactive)
33 | B33 | -1.89 (inactive) | -0.15 (inactive) | -1.34 (inactive)
34 | B34 | 6.54 (active) | 9.21 (active) | 5.81 (active)
35 | B35 | 0.073 (inactive) | 0.723 (inactive) | -1.2 (inactive)
36 | B36 | -0.364 (inactive) | 0.099 (inactive) | -0.282 (inactive)
37 | B37 | 5.47 (active) | 5.56 (active) | 8.18 (active)
38 | B38 | -2.76 (inactive) | 0.234 (inactive) | 0.846 (inactive)
39 | B39 | -0.629 (inactive) | -0.0116 (inactive) | 0.458 (inactive)
40 | B40 | 1.01 | 0.491 (inactive) | 0.363 (inactive)
41 | B41 | -0.334 (inactive) | -0.703 (inactive) | -0.0413 (inactive)
42 | B42 | 0.847 (inactive) | -0.78 (inactive) | 0.791 (inactive)
43 | B43 | -1.51 (inactive) | -0.366 (inactive) | 0.122 (inactive)
44 | B44 | 0.478 (inactive) | 0.668 (inactive) | 0.28 (inactive)

Source: the supplement of paper PMC3545927
